Experimental data taken from publication PMC4336329 (PLoS ONE, 2015).
Hit rate of the full screen: of about 310,000 compounds, about 14,000 (4.5%) showed an effect of 50% or more. The effect is printed as a negative number. This is one part of a sample in which strong results are shown more often than they occur.

Biological target: human ether-à-go-go-related gene (hERG) potassium channel (human, UniProt Q12809)
Experiment: primary screen, population patch clamp on CHO cells stably expressing hERG; higher = less effect of the substance
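Also: peak tail current of the secondary pulse compared with the same well before compound.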

Chain of human ether-à-go-go-related gene (hERG) potassium channel (Q12809 whole entry, looked up): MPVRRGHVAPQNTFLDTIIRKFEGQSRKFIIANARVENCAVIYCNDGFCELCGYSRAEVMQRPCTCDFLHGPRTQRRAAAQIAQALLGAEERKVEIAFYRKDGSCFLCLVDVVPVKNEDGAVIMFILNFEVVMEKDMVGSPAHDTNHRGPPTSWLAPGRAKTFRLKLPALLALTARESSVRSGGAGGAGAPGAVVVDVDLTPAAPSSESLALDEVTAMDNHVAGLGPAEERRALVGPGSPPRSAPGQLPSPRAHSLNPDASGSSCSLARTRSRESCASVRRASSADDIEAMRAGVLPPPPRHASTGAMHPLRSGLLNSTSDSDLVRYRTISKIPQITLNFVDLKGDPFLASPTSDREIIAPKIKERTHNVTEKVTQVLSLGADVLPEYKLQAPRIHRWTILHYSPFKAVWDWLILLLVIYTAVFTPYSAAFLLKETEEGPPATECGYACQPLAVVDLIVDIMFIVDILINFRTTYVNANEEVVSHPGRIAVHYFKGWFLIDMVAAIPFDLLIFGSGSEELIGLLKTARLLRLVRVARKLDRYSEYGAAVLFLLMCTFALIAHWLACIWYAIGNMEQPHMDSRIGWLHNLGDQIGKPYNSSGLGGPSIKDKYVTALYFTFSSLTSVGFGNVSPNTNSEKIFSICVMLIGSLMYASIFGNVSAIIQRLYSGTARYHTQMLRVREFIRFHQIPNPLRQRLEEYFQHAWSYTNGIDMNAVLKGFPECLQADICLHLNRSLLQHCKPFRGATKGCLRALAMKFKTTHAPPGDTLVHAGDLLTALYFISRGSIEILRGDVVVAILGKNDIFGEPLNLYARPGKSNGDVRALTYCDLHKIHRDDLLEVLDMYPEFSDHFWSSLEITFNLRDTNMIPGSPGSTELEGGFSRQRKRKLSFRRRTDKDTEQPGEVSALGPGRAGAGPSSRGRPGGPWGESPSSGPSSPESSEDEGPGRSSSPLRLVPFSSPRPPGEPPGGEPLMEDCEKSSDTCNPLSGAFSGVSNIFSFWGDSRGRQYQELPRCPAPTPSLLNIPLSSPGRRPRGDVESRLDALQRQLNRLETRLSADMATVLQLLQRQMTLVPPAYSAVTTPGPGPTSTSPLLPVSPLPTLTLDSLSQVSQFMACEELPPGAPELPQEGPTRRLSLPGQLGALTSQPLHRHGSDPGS

Compound	hERG current change (%, negative = inhibition) at 10uM [%]
CCN1/C(=C/c2ccc3ccccc3[n+]2CC)C=Cc2ccccc21.[Cl-]	-82.5
COc1ccccc1CN(C)S(=O)(=O)c1cccs1	4.72
COc1ccc(Nc2ccc(C(N)=O)cc2[N+](=O)[O-])cc1	7.18
CCn1c(Cc2c(C)[nH]c3ccccc23)nnc1SCC(N)=O	13.4
O=C(c1ccccc1)N1CCN(Cc2ccc3c(c2)OCO3)CC1	11.5
O=C(Nc1ccc([N+](=O)[O-])cc1)c1cc(-c2ccccn2)nc2c(Cl)cccc12	33
Cc1cc(C)cc(C(=O)OCC(=O)N2CCCC2)c1	9.79
COc1ccc(OC)c(/C=N/N(CCC#N)C2=NS(=O)(=O)c3ccccc32)c1	6.86
CSc1nc(Cc2ccccc2)nc2ccccc12	22.9
CCCOc1ccc2oc(=O)c3c(c2c1)CCCN3C(=O)CN1CCc2ccccc2C1	-24.1
CC1(C)CC(=O)c2cn3nc(C(F)(F)F)nc3nc2C1	4.21
Cc1ccc(/C=C/C(=O)OCC(=O)NCc2ccc(Cl)cc2)o1	-13.9
CCC(=O)c1ccc(OCC(=O)N2CCN(C(=O)c3ccccc3)CC2)cc1	-37.8
O=C(CSc1nnnn1-c1cccc2ccccc12)Nc1ccc(N2CCOCC2)c(Cl)c1	2.68
Cc1ccc(N2CCN(/N=C/C(Cl)=C/c3ccccc3)CC2)cc1	-5.13
Cc1nc(NCCN)c(C#N)c2c1COC(C)(C)C2	16
COC(=O)[C@@]12CCCN1[C@H](c1ccc(-c3ccccc3)cc1)[C@@H]1C(=O)N(C)C(=O)[C@@H]12.O=C(O)C(F)(F)F	-6.67
CC(=O)N1c2ccccc2C(C)(C)C2CCC(C)CC21 (stereo not shown)	-8.9
O=C(NC1CCCCC1)c1ccc(OC2CCN(Cc3ccccn3)CC2)cc1	-16
COC(=O)[C@@H]1Cc2c([nH]c3ccccc23)C(C)(C)N1C(=O)CCl	3.24
CC(C)c1nc2oc3c(NCC4CCCO4)ncnc3c2c2c1CCC2 (stereo not shown)	-27.4
COc1ccc(C2CC(c3cccs3)=NN2C(=O)CSc2nncn2C)cc1OC (stereo not shown)	4.67

Compound	hERG current change (%, negative = inhibition) at 10uM [%]
CCOCCCNC(=O)c1c(C)c(C(=O)OCC)n(C)c1C	15.3
O=C(CCN1C(=O)COc2ccccc21)NCCN1CCN(c2ccccc2F)CC1	-33.5
CC(=O)c1sc(-c2ccc(F)cc2)cc1NS(=O)(=O)c1ccc(C)cc1	7.93
COc1cccc(OC)c1C(=O)NNS(=O)(=O)c1ccc2ccccc2c1	-5.2
CCc1ccccc1NC(=O)CN1CCC(NC(=O)COC)CC1.Cl	13.4
COc1ccc(Nc2nnc(-c3ccc(C(=O)NCCO)cc3)c3ccccc23)cc1	-4.6
CCN(CC)CC(=O)Nc1nc(-c2ccc(Cl)cc2)cs1	-35.8
CCCS(=O)(=O)N1CCCC(C(=O)NCCc2ccccc2)C1 (stereo not shown)	-1.02
COC(=O)c1cc2sc(Cl)cc2n1CC(=O)N1CCCc2ccccc21	-1.75
COc1ccc(C(c2nnnn2Cc2cccs2)N2CCN(c3ccccc3)CC2)cc1OC (stereo not shown)	-63.5
CSc1nc(N2CCN(Cc3ccc4c(c3)OCO4)CC2)c2ccccc2n1	-16.7
O=[N+]([O-])c1cc(Cl)c(O)c(-[n+]2c(-c3ccccc3)cc(-c3ccccc3)cc2-c2ccccc2)c1.[O-][Cl+3]([O-])([O-])[O-]	-38.7
CCn1c(SCC(=O)NCCc2ccc(Cl)cc2)nnc1-c1cccs1	-75.8
CC(=O)Nc1ccc(S(=O)(=O)CCC(=O)O)cc1	17.5
O=c1[nH]cnc2cc(-c3ccc(Br)cc3)sc12	12.3
Cc1ccc(Sc2c([N+](=O)[O-])ncn2C)cc1	3.39
O=C(c1ccc(Cl)s1)N1CCCC(N2CCN(c3ccc(F)cc3)CC2)C1 (stereo not shown)	-70.1
COC(=O)c1cnn(-c2ccc(Cl)cc2)c1/C=N/NC(N)=S	7.44
CC1CC(C)CN(CCCNC(=O)c2csc3c2CCCC3)C1 (stereo not shown)	-65
Cc1c(NC(=O)CSCc2ccccc2)cccc1C(=O)O	18
COc1cc(/C=N/NC(=O)CN2CCCCC2)ccc1OCc1ccc(Br)cc1	-59
Cn1cnnc1Sc1cc(N2CCN(S(=O)(=O)c3ccccc3)CC2)ccc1[N+](=O)[O-]	-60.5

Compound	hERG current change (%, negative = inhibition) at 10uM [%]
O=C(NCCCN1CCOCC1)c1cc(Cl)ccc1Cl	11.5
CSc1nsc(SC)c1NC(=O)N1CCCC1	-13.1
Cc1ccc(/C=N/NC(=O)C(NC(=O)c2ccccc2)c2n[nH]c(=O)c3ccccc23)cc1 (stereo not shown)	-2.54
O=C(NCc1cccnc1)c1cc(-c2ccco2)on1	8.02
CCOC(=O)c1c(-c2ccccc2)oc2cc(Br)c(O)cc12	3.65
CN(C)/C=C/C(=O)c1ncc(C(F)(F)F)cc1Cl	8.95
CCCC(c1nnnn1Cc1ccc(F)cc1)N1CCN(CC)CC1 (stereo not shown)	-53
Cc1cc(C)c(NS(=O)(=O)c2ccc3c(c2)NC(=O)C(C)C(=O)N3)c(C)c1 (stereo not shown)	2.12
COc1ccc(C(=S)N2CCOCC2)cc1OC(=O)c1cccc([N+](=O)[O-])c1	-39.9
COc1ccc(Nc2nc(N3CCOCC3)nc(N3CCOCC3)n2)cc1	11.7
O=C(c1ccoc1)N1CCCC(N2CCN(c3ccc(F)cc3)CC2)C1 (stereo not shown)	-48.1
Cn1c(C(=O)N2CCN(C(=O)c3ccco3)CC2)cc2c(=O)n3ccccc3nc21	-14.5
Cc1ccc(CN2CCCN(Cc3ccccc3C)S2(=O)=O)cc1	21.1
CC(C)CN1CCN(Cc2ccc(Oc3ncccn3)cc2)CC1CCO (stereo not shown)	-28.5
O=C(Cc1ncn[nH]1)NCCc1ccccc1	-3.77
CCn1c(=O)c(C(=O)Nc2ccccc2F)c(O)c2ccccc21	17.2
CCCc1cc(=O)oc2cc(C)cc(OCC(=O)Nc3ccccn3)c12	13.2
O=C(Nc1ccc([N+](=O)[O-])cn1)c1cc(-c2cccc(Cl)c2)nc2ccccc12	-8.44
CC(C)C[C@H]1CN=C(N(C)C)N1CCCCc1ccccc1	-64.7
O=[N+]([O-])c1ccc(S(=O)(=O)N(CC(O)CN2CCCCC2)c2ccccc2)cc1 (stereo not shown)	-80.9
O=C(NCc1ccco1)/C(=C/c1ccc(F)cc1)NC(=O)c1ccccc1	-14.1
O=C(N/N=C/c1ccc([N+](=O)[O-])o1)C1CCCC1	10.6

Compound	hERG current change (%, negative = inhibition) at 10uM [%]
COc1ccc(S(=O)(=O)NNC(=O)Nc2ccc(C)cc2C)c(OC)c1	-1.37
O=C(/C=C/c1ccc([N+](=O)[O-])s1)N1CCCC1	-52.9
Cc1ccnc(NC(=O)Nc2cccc(F)c2)c1	-4.23
COc1ccc(OC)c(CCNC(=O)Cn2ccc3cc(S(=O)(=O)N4CCCC4)ccc32)c1	-13.9
COc1ccc(CCNC(=O)c2cc3c(=O)n4cccc(C)c4nc3n(Cc3ccco3)c2=N)cc1OC	-80.9
CCCCCn1c(SCC(=O)OCC)nc2cc(C(=O)N3CCC(C(N)=O)CC3)ccc2c1=O	-58.4
CCOc1ccc(Nc2nc(NCCN3CCOCC3)nc(OC)n2)cc1	-63.8
Cc1ccc(C(=O)N2CCCN(c3nc4cc5c(cc4cc3C#N)OCO5)CC2)cc1	-0.619
Cn1ncc2c(Nc3ccc(O)cc3)nc(Cl)nc21	5.53
COc1ccc(S(=O)(=O)Cc2ccc(C(=O)NC3CCC(C)CC3)o2)cc1 (stereo not shown)	-15.8
O=C(CN1CCOCC1)Nc1ccccc1Sc1ccc(Cl)cc1	-44.1
O=C(Nc1ccccc1)NC1(C(=O)N2CCN(C(=O)c3ccco3)CC2)CCCCC1	0.526
CCOc1ccc2nc(N(CCN(CC)CC)C(=O)c3cccc([N+](=O)[O-])c3)sc2c1.Cl	-59.5
COc1ccc(Br)cc1CNC(C)c1ccccc1 (stereo not shown)	-19.8
COCCNC(=O)c1noc2c1CCc1cc(OC)ccc1-2	-6.83
CSc1nc(C(=O)N2CCc3c([nH]c4ccccc34)C2c2ccccn2)cs1 (stereo not shown)	-4.85
Cc1c(/C=N/NC(N)=O)c2ccccn2c1C(=O)c1ccc(F)cc1	-5.23
CCN(C(=O)CN1C(=O)c2ccc([N+](=O)[O-])cc2C1=O)C1CCS(=O)(=O)C1 (stereo not shown)	13.8
Cc1cccc(NC(=O)c2ccc(CN3CCN(Cc4ccccc4)CC3)cc2)c1	-80.3
